For 23 compounds, Potency and activity change, positive = activation results are on record in PubChem BioAssay (Tox21).

Where “and” joins values, the source holds several entries; their conditions need not be identical. Identical values can stand only once. Records with an inconclusive call do not appear. Some compounds were tested as several samples or in several runs, with calls that do not always agree. Calls of active or inactive are those of the source. Unless noted, the call rests on the fitted dose curve; in most records, active means well fitted curve in the direction sought with a large enough effect in the repeat runs; inconclusive means weak or mixed curves; inactive means no such curve, though single readings can be large; an effect the other way counts as inactive or inconclusive.

Experiment [1] is described as follows: qHTS assay to identify small molecule agonists of H2AX (AID 1224845; active means well fitted activation curve with a large enough effect in the signal ratio in the repeat runs, not every such curve was filed as active; the % refers to the signal ratio; further: potency means the concentration at half of the fitted maximal effect). The method in brief:
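Wild-type CHO-K1 cells plated overnight, then exposed 3 hr at 37C to compounds at 15 concentrations (0.76% DMSO). Lysed, then HTRF anti-pH2AX(S139)-cryptate/anti-H2AX-d2 detection after 24 hr at room temperature; emissions 665 and 620 nm.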

The nature of experiment [2]: qHTS assay to identify small molecule agonists of H2AX - cell viability counter screen (AID 1224847; calls by dose curve; further: nearly all actives have a fitted effect of over 30% in size; further: potency means the concentration at half of the fitted maximal effect). The method, boiled down:
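Wild-type CHO-K1 cells (10% FBS medium) were plated overnight at 37C, exposed to compounds at 15 concentrations for 3 hr at 37C (0.76% DMSO final), and viability was read as CellTiter-Glo luminescence after 30 min at room temperature.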
On the technique in general: In qHTS, concentration-response curves come from the screen itself.

Experiment [3] in a line: qHTS RealTime-Glo MT Cell Viability Assay in HepG2 cells - 24 hour (AID 1224867). Further: nearly all actives have a fitted effect of over 50% in size. Further: potency means the concentration at half of the fitted maximal effect. The method in brief:
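Cell number in HepG2 cultures estimated from NanoLuc luminescence generated by metabolic reduction of a prosubstrate by living cells. The homogeneous, nonlytic format allowed repeated reads at 0, 8, 16, 24, 32 and 40 h of compound exposure.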

A short description of experiment [4]: qHTS RealTime-Glo MT Cell Viability Assay in HEK293 cells - 32 hour (AID 1224868). Further: nearly all actives have a fitted effect of over 50% in size. Further: potency means the concentration at half of the fitted maximal effect. The method, boiled down: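 Homogeneous bioluminescent viability format in HEK293 cells (600 cells/well). Following 5 h at 37 C/5% CO2, 23 nL compound was pintooled; the signal was measured repeatedly during 40 h incubation.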
The nature of experiment [5]: qHTS RealTime-Glo MT Cell Viability Assay in HepG2 cells - 40 hour (AID 1224870). Further: nearly all actives have a fitted effect of over 50% in size. Further: potency means the concentration at half of the fitted maximal effect. The method in brief:
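HepG2 cells mixed with RealTime-Glo MT reagents (NanoLuc plus cell-permeant prosubstrate) were seeded at 600 cells/well, incubated 5 h at 37 C/5% CO2, then pinned with compounds in DMSO; nonlytic luminescence tracked viability during 40 h treatment.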

The nature of experiment [6]: A CellTox Green Cytotoxicity Assay to monitor cytotoxicity in HEK293 cells - 40 hour (AID 1224871). Further: nearly all actives have a fitted effect of over 45% in size. Further: potency means the concentration at half of the fitted maximal effect. The method in brief: (§1)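 HEK293 cells premixed with CellTox Green dye were seeded at 600 cells/well and left 5 h at 37 C/5% CO2 before pin transfer of 23 nL compound in DMSO. Fluorescence from dye bound to dead-cell DNA was read during 40 h treatment.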
Experiment [7] is described as follows: A CellTox Green Cytotoxicity Assay to monitor cytotoxicity in HEK293 cells - 0 hour (AID 1224869). Further: nearly all actives have a fitted effect of over 50% in size. The method, boiled down:
as §1

A short description of experiment [8]: qHTS assay to identify small molecule agonists of the hypoxia (HIF-1) signaling pathway (AID 1224846; active means well fitted activation curve with a large enough effect in the signal ratio in the repeat runs, not every such curve was filed as active; the % refers to the signal ratio). The method, boiled down: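 HRE-bla ME-180 cells (beta-lactamase reporter under hypoxia response element) were plated at 2,000 cells/well in medium with 0.5% dialyzed FBS, rested 5 hrs, then given compounds in DMSO for 17 hrs at 37C, 5% CO2. Reporter induction was read with CCF4-AM FRET substrate.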

Experiment [9] can be described thus: qHTS assay to identify small molecule antagonists of the estrogen related receptor (ERR) signaling pathway from Tox21 library (AID 1224848). Further: nearly all actives have a fitted effect of over 50% in size. Further: potency means the concentration at half of the fitted maximal effect. The method, boiled down:
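Screening used an ERR reporter line supplied by NTP, exposed for 18 h at 37 C to library compounds delivered in DMSO. Signal was luciferase luminescence developed with ONE-Glo at room temperature for 30 min.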

Experiment [10] can be described thus: qHTS assay to identify small molecule agonists of the estrogen related receptor (ERR) signaling pathway from Tox21 library (AID 1224849; calls by dose curve; further: nearly all actives have a fitted effect of over 15% in size). The note with it: ERR reporter cell line, ONE-Glo luciferase, 18 h; at 92.4 µM (top of the series) unless noted. The method in brief: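 ERR reporter cell line (NTP) seeded, rested 6 h at 37 C/5% CO2, then pinned with Tox21 compounds in DMSO. After 18 h at 37 C, ONE-Glo luciferase luminescence was read following 30 min at room temperature.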
On the % scale 0 is the no-effect control and ±100 the full control effect.

Turning to `O=C1C=CC(=O)N1c1ccc(Cc2ccc(N3C(=O)C=CC3=O)cc2)cc1`, the Potency result in [1] is “inactive”. The Potency in experiment [2] was 50.5 µM (active); in experiment [3], 12.3 µM (active); in experiment [4], 11 µM (active); in experiment [5], 15.5 µM (active); in experiment [6] it was 11 µM (active).

`CCCCN1CCCC[C@H]1C(=O)Nc1c(C)cccc1C`: the Potency entry in experiment [1], in experiment [2], in [3], in experiment [4], in experiment [5] and in experiment [6] was “inactive” in each case.

On to `Nc1ccc2c3c(cccc13)-c1ccccc1-2`, for which the Potency result in [1], in experiment [2], in experiment [3] and in experiment [5] was “inactive” throughout. Moreover, the Potency in [4] was 24.8 µM (active); in experiment [6], 39.3 µM (active).

Turning to `CC[C@H](c1ccc(O)cc1)[C@@H](CC)c1ccc(O)cc1`, the Potency entry in experiment [1], in [3], in experiment [7] and in experiment [5] was “inactive” in each case. Besides, the Potency in experiment [2] is 101 µM (active) and inactive; in experiment [4], 27.5 µM (active); in experiment [6] it was 34.7 µM (active) and inactive.

As to `CC(C)n1nc(-c2cc3cc(O)ccc3[nH]2)c2c(N)ncnc21`, the Potency entry in experiment [8], in [2] and in [7] was “inactive” throughout. The Potency was 1.06 µM (active) in experiment [9] and 0.239 µM (active) in [4]. For the same compound, the activity change, positive = activation in experiment [10] was -55.4% [at 42.5 µM] (inactive).

`O=[N+]([O-])c1cc(Cl)c(Cl)c(Cl)c1Cl`: the Potency result in experiment [8], in experiment [2], in experiment [3], in [7] and in experiment [5] was “inactive” in each case. Moreover, the activity change, positive = activation in experiment [10] is -25.7% (inactive).

Consider `Cc1cccc(CN2CCN(C(c3ccccc3)c3ccc(Cl)cc3)CC2)c1` (configuration not stated), for which the Potency result in experiment [1], in experiment [3], in experiment [4], in experiment [7], in experiment [5] and in [6] was “inactive” each time. For the same compound, in [9], the Potency was 26.6 µM (active). Also, the activity change, positive = activation in [10] is -29.2% [at 42.5 µM] (inactive).

Regarding `O=C(Oc1cccc2cccnc12)c1ccccc1`, the Potency in experiment [1] is 9.82 µM (active); in experiment [9], 0.133 µM (active); in [5] it was 5.35 µM (active). The activity change, positive = activation in experiment [10] is -60.1% [at 42.5 µM] (inactive). Also, the Potency result in [3], in [4] and in experiment [7] was “inactive” in each case.

In the case of `c1cc(C(c2ccc(OCC3CO3)cc2)c2ccc(OCC3CO3)cc2)ccc1OCC1CO1` (configuration not stated), the Potency entry in experiment [1], in [2] and in [7] was “inactive” throughout. The Potency in [5] was 54.9 µM (active).

Take `Nc1ccc2cc(S(=O)(=O)O)cc(O)c2c1N=Nc1ccccc1C(F)(F)F`: the Potency entry in [8], in experiment [9], in [3], in experiment [4], in experiment [7] and in experiment [5] was “inactive” in each case. Further, in experiment [6], the Potency entry is “inactive”. Also, in experiment [10], the activity change, positive = activation is 0.11% (inactive).

For the compound `CN(C/C=C/C#CC(C)(C)C)Cc1cccc2ccccc12`, the Potency result in experiment [8], in experiment [3], in experiment [7] and in experiment [5] was “inactive” each time. The Potency in [2] was 55.2 µM (active).

For the compound `CC(C)(C)CC(C)(C)c1ccc(O)c(Cc2ccc(Cl)cc2Cl)c1`, the Potency in experiment [1] was 19.6 µM (active); in experiment [2] it was 15.6 µM (active); in experiment [4], 21.3 µM (active). The Potency result in experiment [7] is “inactive”.

In the case of `CC(=O)S[C@@H]1CC2=CC(=O)CC[C@]2(C)[C@H]2CC[C@@]3(C)[C@@H](CC[C@@]34CCC(=O)O4)[C@H]12`, the Potency result in [8], in experiment [2], in experiment [7], in [5] and in [6] was “inactive” in each case.

Regarding `NC(=O)N1C(=O)C(C(=O)c2cc(Cl)cs2)c2cc(F)c(Cl)cc21` (configuration not stated), the Potency result in experiment [1], in experiment [9], in experiment [4], in experiment [7] and in experiment [6] was “inactive” throughout. Also, the activity change, positive = activation in experiment [10] was -9.34% (inactive).

On to `CS(=O)(=O)CCNCc1ccc(-c2ccc3ncnc(Nc4ccc(OCc5cccc(F)c5)c(Cl)c4)c3c2)o1`, for which the Potency entry in experiment [1] and in experiment [6] was “inactive” each time. In addition, the Potency in experiment [9] was 9.44 µM (active). The activity change, positive = activation in experiment [10] was -48.5% [at 42.5 µM] (inactive).

`O=c1cccccc1O`: the Potency in [1] is 40.9 µM (active). For the same compound, the Potency result in experiment [2], in [3], in experiment [7], in experiment [5] and in experiment [6] was “inactive” in each case.

Turning to `Oc1ccc2cc(SSc3ccc4cc(O)ccc4c3)ccc2c1`, the Potency result in experiment [8], in experiment [3], in experiment [7] and in experiment [5] was “inactive” each time. Also, the Potency is 89.9 µM (active) in experiment [2]; 61.2 µM (active) and 54.5 µM (active) in experiment [9]; 49 µM (active) and 24.5 µM (active) in experiment [6]. Further, in experiment [10], the activity change, positive = activation was -64.5% (inactive) and -58.9% (inactive).

For `C/C(=C(/OCCOc1ccc(Cl)cc1)c1ccc(Cl)cc1Cl)n1ccnc1`, the Potency result in experiment [1], in [2], in [3], in experiment [7] and in [5] was “inactive” throughout.

On to `Cc1cc2c(cc1C(F)(F)F)N(C(=O)Nc1ccc(Oc3cccnc3C)nc1)CC2`, for which the Potency result in experiment [8], in experiment [3], in [5] and in experiment [6] was “inactive” throughout. Besides, the Potency is 45.7 µM (active) in experiment [2], 4.93 µM (active) in experiment [9] and 4.97 µM (active) in experiment [4]. In addition, the activity change, positive = activation in experiment [10] was -42.2% (inactive).

On to `CCOC(=O)c1nc(C(Cl)(Cl)Cl)n(-c2ccc(Cl)cc2Cl)n1`, for which the Potency result in experiment [8], in experiment [4], in [7], in [5] and in [6] was “inactive” in each case. Also, the Potency in experiment [9] is 61.1 µM (active). In addition, the activity change, positive = activation in experiment [10] is -43.4% (inactive).

In the case of `CCOC(=O)O[C@]1(C(=O)OCCl)CC[C@H]2[C@@H]3CCC4=CC(=O)C=C[C@]4(C)[C@H]3[C@@H](O)C[C@@]21C`, the Potency entry in [1], in experiment [2], in experiment [5] and in [6] was “inactive” in each case.

In the case of `O=Cc1cc(O)ccc1Br`, the Potency result in experiment [1], in [3], in experiment [7] and in experiment [5] was “inactive” each time.

With `C=CC(=O)OCCn1c(=O)n(CCOC(=O)C=C)c(=O)n(CCOC(=O)C=C)c1=O`, the Potency was 25.3 µM (active) in experiment [1], 21.9 µM (active) in [3], 11 µM (active) in experiment [4] and 19.5 µM (active) in experiment [5]. In addition, the Potency result in experiment [9] and in experiment [7] was “inactive” each time. Further, the activity change, positive = activation in experiment [10] is -78.2% (inactive).
